# Source: PubChem BioAssay (NCI)
# Several values for one entry are separate records, joined by “and”; a condition that tells them apart may be missing. Identical values can stand only once. The panel holds about 79,000 compounds, 15% with a hit somewhere; the sample as a whole holds those more often. More than one record can exist for a structure, and the calls need not agree. Activity calls are given as the source filed them. Cut-off read from the data, not from the text of the source: active = growth inhibition above about 70%; inactive = the rest.
# Key:
# [1] = NCI Yeast Anticancer Drug Screen. Data for the rad50 strain (AID 155);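 note: 0% = growth of vehicle-only cultures of the same strain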; details: S. cerevisiae rad50 strain growth inhibition, stronger effect = higher value
# Outline: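 Vehicle-treated cultures provide the reference for the growth inhibition reported for compound-exposed, repair-deficient yeast.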
# [2] = NCI Yeast Anticancer Drug Screen. Data for the mec2-1 strain (AID 157); details: S. cerevisiae mec2-1 strain, stronger effect = higher value
# Outline: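 Cells of the genetically defined mec2-1 yeast strain are incubated with test compound. Inhibition of growth is calculated against vehicle-treated controls.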
# [3] = NCI Yeast Anticancer Drug Screen. Data for the sgs1 mgt1 strain (AID 161);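 note: 0% = growth of cultures given vehicle only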; details: S. cerevisiae sgs1 mgt1 strain, stronger effect = higher value
# Outline: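 Inhibition of yeast growth, normalised to vehicle-treated controls, is reported for a strain bearing genetic alterations in DNA damage repair.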
# [4] = NCI Yeast Anticancer Drug Screen. Data for the cln2 rad14 strain (AID 165);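 note: 0% = growth equal to vehicle treated cultures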; details: S. cerevisiae cln2 rad14 strain, stronger effect = higher value
# Outline: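 The screen exposed genetically defined yeast (cln2 rad14) to test compounds and scored growth inhibition relative to vehicle-treated controls.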
# [5] = NCI Yeast Anticancer Drug Screen. Data for the bub3 strain (AID 167); details: S. cerevisiae bub3 mutant strain, stronger effect = higher value
# Outline: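 Mutant yeast screening strain plus compound; vehicle-treated cultures serve as the 0% inhibition reference.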
# [6] = NCI Yeast Anticancer Drug Screen. Data for the mlh1 rad18 strain (AID 175); details: S. cerevisiae mlh1 rad18 strain growth inhibition, stronger effect = higher value
# Outline: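 Compound-treated yeast growth, normalised to vehicle controls. Strain bears defined DNA repair mutations.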
# [7] = at 5.0 µM (retest, dose inferred, filed as 0.5)
# [8] = at 50.0 µM (retest, dose inferred, filed as 5.0)
SMILES,"growth inhibition [1, 7]","growth inhibition [1, 8]",growth inhibition ([1]; at 50.0 µM),"growth inhibition [2, 7]","growth inhibition [2, 8]",growth inhibition ([2]; at 50.0 µM),"growth inhibition [3, 7]","growth inhibition [3, 8]",growth inhibition ([3]; at 50.0 µM),"growth inhibition [4, 7]","growth inhibition [4, 8]",growth inhibition ([4]; at 50.0 µM),"growth inhibition [5, 7]","growth inhibition [5, 8]",growth inhibition ([5]; at 50.0 µM),"growth inhibition [6, 7]","growth inhibition [6, 8]",growth inhibition ([6]; at 50.0 µM)
N#CC(C#N)=Cc1cccc([N+](=O)[O-])c1,42% (inactive),89% (active),-15.1% (inactive) and 98.2% (active),29% (inactive),92% (active),-11.1% (inactive) and 90.8% (active),13% (inactive),84% (active),-24.4% (inactive) and 99.2% (active),1% (inactive),28% (inactive),-4.8% (inactive) and 93.7% (active),9% (inactive),76% (active),-8.45% (inactive) and 99.5% (active),33% (inactive),92% (active),-27.9% (inactive) and 97.8% (active)
Cc1ccc([PH+](c2ccc(C)cc2)c2ccc(C)cc2)cc1.Cc1ccc([PH+](c2ccc(C)cc2)c2ccc(C)cc2)cc1.[Cl][Hg][Cl],98% (active),95% (active),47.6% (inactive),99% (active),98% (active),97.2% (active),99% (active),95% (active),99.5% (active),93% (active),96% (active),29.3% (inactive),98% (active),95% (active),99.3% (active),99% (active),94% (active),95.9% (active)
Oc1cccc[c]1[Hg][Cl],99% (active),99% (active),99.5% (active),99% (active),100% (active),99.7% (active),99% (active),99% (active),99.5% (active),100% (active),99% (active),98.6% (active),99% (active),99% (active),99.5% (active),99% (active),99% (active),99.5% (active)
O=C1C=CC(=O)N1c1cccc2ccccc12 (tested in a mixture with another compound),-1% (inactive),1% (inactive),10.3% (inactive),-39% (inactive),-1% (inactive),2.7% (inactive),0% (inactive),2% (inactive),9.1% (inactive),-1% (inactive),3% (inactive),15.8% (inactive),-8% (inactive),-5% (inactive),61% (inactive),-1% (inactive),-1% (inactive),12.2% (inactive)
C/C(=N\O)C(CN(C)C)C(c1ccccc1)c1c(O)c2ccccc2oc1=O (stereo not given),25% (inactive),25% (inactive),76.5% (active),12% (inactive),12% (inactive),63.4% (inactive),15% (inactive),15% (inactive),82.2% (active),4% (inactive),4% (inactive),75.8% (active),12% (inactive),12% (inactive),74.7% (active),14% (inactive),14% (inactive),75.2% (active)
